# In all, about 16,000 compounds went through this assay and about 2,600 (16%) were called active. Not shown: some 20% with an inconclusive outcome. Calls come from the whole dose curve; as a rule, active = well fitted curve in the direction sought with a large enough effect; inconclusive = small, poorly fitted or top-dose-only effect, or effect the other way; inactive = no such curve, though single readings can be large or run the other way. The list is a sample of the results.
# Biological target: Cytochrome P450 2D6 (Homo sapiens) (UniProt P10635)
# Assay: Cytochrome panel assay with activity outcomes
# Settings: recombinant CYP, pro-luciferin dealkylation, luminescence, p450-cyp2d6; series mostly up to 57.1 µM
# Chain of Cytochrome P450 2D6 (Homo sapiens) (P10635 whole entry, looked up): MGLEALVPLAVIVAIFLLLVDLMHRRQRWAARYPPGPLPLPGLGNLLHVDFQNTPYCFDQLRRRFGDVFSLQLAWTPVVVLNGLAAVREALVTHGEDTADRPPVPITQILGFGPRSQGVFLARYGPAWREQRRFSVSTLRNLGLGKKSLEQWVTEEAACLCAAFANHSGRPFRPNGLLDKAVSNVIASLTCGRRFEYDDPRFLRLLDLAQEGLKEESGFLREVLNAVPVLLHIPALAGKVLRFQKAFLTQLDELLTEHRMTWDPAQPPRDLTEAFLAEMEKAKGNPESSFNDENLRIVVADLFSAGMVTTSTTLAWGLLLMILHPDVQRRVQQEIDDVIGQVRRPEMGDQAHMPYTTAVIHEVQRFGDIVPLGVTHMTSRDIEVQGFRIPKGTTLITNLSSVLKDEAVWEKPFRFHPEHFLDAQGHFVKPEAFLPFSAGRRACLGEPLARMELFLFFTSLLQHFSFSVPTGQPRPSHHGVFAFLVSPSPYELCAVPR
row,Structure (SMILES),AC50
1,COc1ccc(C(O)c2nccn2Cc2ccccc2)cc1 (stereo unspecified),10 µM (active)
2,CC(C)CC(c1nnnn1C(C)C)N1CCN(c2ccccc2)CC1 (stereo unspecified),inactive
3,N[C@H](Cc1ccc(Cl)cc1)C(=O)O,inactive
4,C[C@@H](C[N+](C)(C)C)OC(N)=O,inactive
5,COc1ccc(-n2c(=O)cnc3cnc(N(C)C)nc32)cc1,inactive
6,CCOc1ccc(OCCOc2ncnc3ccccc23)cc1,inactive
7,N#C/C(=C\c1ccc(O)c(O)c1)C(=O)NCc1ccccc1,inactive
8,C#C[C@@]1(OC(C)=O)CC[C@@H]2[C@@H]3CCC4=C[C@@H](OC(C)=O)CC[C@H]4[C@H]3CC[C@]21C,inactive
9,COc1cc2c(cc1OC)C(C(=O)N1CCOCC1)C(c1cccs1)N(C)C2=O (stereo unspecified),inactive
10,COc1cccc(NC(=O)c2oc3ccccc3c2NC(=O)c2ccc3c(c2)OCO3)c1,inactive
11,O=C(CNC(=O)c1ccc([N+](=O)[O-])cc1)c1ccccc1,inactive
12,O=C(OCC#CCSc1nnc(-c2cccc3ccccc23)o1)c1ccco1,inactive
13,Cn1ncc2c(NCCc3ccccc3)nc(Cl)nc21,0.126 µM (active)
14,O=C(Oc1c(Br)cc(C(=S)N2CCOCC2)cc1Br)c1ccc(Cl)cc1,inactive
15,C[C@@]1(C(NC(=O)Cc2ccccc2)c2ccc(-c3ccccc3)cc2)C[C@H]1C1CCCCC1 (stereo partly specified),inactive
16,O=C(c1csnn1)N1CCC2(CCN(Cc3nccs3)CC2)CC1,inactive
17,O=C(CN1CCN(Cc2ccccc2)CC1)N1CCCc2c1c(=O)oc1ccc(O)cc21,12.6 µM (active)
18,CCNC(=O)CC1C(=O)N(c2ccc(F)cc2)C(=O)N1CCc1ccc(OC)cc1 (stereo unspecified),inactive
19,COC(=O)c1c(NC(=O)C(C)(C)C)sc2c1C(C(=O)OC)CC2 (stereo unspecified),inactive
20,CCCCNC(=O)NS(=O)(=O)c1cnccc1Sc1ccc(Cl)cc1,inactive
21,Cc1ccc(C)n1CCN1CCN(CC(=O)Nc2cc(C(F)(F)F)ccc2Cl)CC1,11.2 µM (active)
22,CN(C)c1ncc2nc(-c3ccccc3)c(=O)n(C3CC3)c2n1,inactive
23,COc1cccc(/C(O)=C2/C(=O)C(=O)N(c3cc(C)on3)C2c2cccs2)c1 (stereo unspecified),inactive
24,O=C(c1cccc(F)c1)N1CCC2(CC1)CN(Cc1ccccc1)C2,5.01 µM (active)
25,CC(C)CN(CC(C)C)S(=O)(=O)N1CCC(C(=O)NCc2ccc(F)cc2)CC1,inactive
26,O=C(Nc1ccccc1Cl)c1ccccc1Cl,inactive

row,Structure (SMILES),AC50
1,CC(/C=C1\N=C(SCc2ccccc2Cl)SC1=O)=C\c1ccccc1,inactive
2,CSc1cc(C)nc(NC(C)=O)n1,inactive
3,O=C(c1ccco1)N(CCC(c1ccccc1)c1ccco1)Cc1ccco1 (stereo unspecified),inactive
4,Cc1ccc(C(=O)O/N=C/c2c(Cl)n(C)c3ccccc23)cc1,inactive
5,COc1ccc(CC(=O)Nc2cccc(/C(C)=N/NC(=O)c3cccc([N+](=O)[O-])c3)c2)cc1,inactive
6,CN(Cc1n[nH]c(=S)n1C)S(=O)(=O)c1ccccc1,inactive
7,CCOC(=O)C1=C(N)n2c(s/c(=C/c3ccccc3)c2=O)=C(C(=O)OCC)C1c1ccccc1 (stereo unspecified),inactive
8,COc1ccc(CNc2ncnc3ccc(-c4ccccc4OC)cc23)c(OC)c1,inactive
9,CCc1nnc(NC(=O)CSc2nc3cc4c(cc3cc2C)OCCO4)s1,inactive
10,COC(=O)C1=CO[C@@H](C)[C@H]2CN3CCc4c([nH]c5ccccc45)[C@@H]3C[C@H]12,0.002 µM (active)
11,Nc1nc(Cl)nc2c1ncn2[C@@H]1O[C@@H](COP(=O)(O)OP(=O)(O)OP(=O)(O)O)[C@@H](O)[C@H]1O,inactive
12,CCCc1c(OCCCOc2ccc(OCC(=O)O)cc2)ccc(C(C)=O)c1O,inactive
13,CCCCOC(=O)c1ccc(NC(=S)NC(=O)c2c(Cl)cnn2C)cc1,inactive
14,CCn1c(C)[n+](CCCS(=O)(=O)[O-])c2cc(Cl)c(Cl)cc21,inactive
15,C(=N\Nc1nc(Nc2ccccc2)nc(N2CCOCC2)n1)/c1c[nH]c2ccccc12,inactive
16,O=C(c1c(O)c2ccc(Cl)cc2[nH]c1=O)C1CC1,0.1 µM (active)
17,COc1ccc(C2N=C(N)N=C(N)N2c2ccccc2OC)cc1OC (stereo unspecified),7.08 µM (active)
18,Cc1cc(NC(=O)C2CCCCC2)nc2c1c(=O)oc1ccccc12,20 µM (active)
19,Cc1ccc(OCC(=O)NNC(=O)CCC(=O)Nc2ccc(C)cc2C)cc1,inactive
20,O=C(O)CCC(=O)N1CCC[C@H]1C(=O)O,inactive
21,Cn1c(=O)c2c3c(sc2n2cnnc12)CCC3,inactive
22,OCCNCCCOc1cccc(Cl)c1Cl,0.158 µM (active)
23,C=CCNC(=O)CC(=O)N/N=C/c1cccc(Br)c1,inactive
24,FC(F)(F)c1ccccc1-c1cncnc1NCCc1cnc[nH]1,12.6 µM (active)
25,COc1cnc(-c2ccccn2)nc1Oc1ccc(Cl)c2ccccc12,inactive
